# Data published in article PMC7862700, “An all-to-all approach to the identification of sequence-specific readers for epigenetic DNA modifications on cytosine”.
# Assays:
# Experiment in all cases: DAPPL (digital affinity profiling via proximity ligation, sequencing); 10 mM Tris-HCl pH 7.5, 50 mM NaCl, 1 mM DTT, 4% glycerol, room temperature, 30 min; GST-TFs on glutathione beads, 16-mer random dsDNA library, 0.1% formaldehyde crosslink after washing; high values mean tight binding
# FEV = target: T1, FEV (Homo sapiens, UniProt Q99581 1-238); conditions: protein: recombinant; tags: N-terminal GST; dsDNA, one strand shown
# T1 sequence: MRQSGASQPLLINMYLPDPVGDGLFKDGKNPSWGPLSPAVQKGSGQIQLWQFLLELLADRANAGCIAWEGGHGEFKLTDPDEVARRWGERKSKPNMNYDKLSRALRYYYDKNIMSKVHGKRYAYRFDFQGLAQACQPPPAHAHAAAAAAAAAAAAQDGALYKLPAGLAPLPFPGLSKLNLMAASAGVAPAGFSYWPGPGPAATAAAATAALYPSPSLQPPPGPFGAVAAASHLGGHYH
# Summary of the method: (§1)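 Binding signal is each hexamer's read frequency for a factor divided by its frequency in the tag-only sample. The factors were GST-fused human transcription factors from yeast, captured on glutathione beads, DNA-barcoded and pooled with that sample. Pools were incubated with 200 nmole of a random double-stranded 16-mer DNA library in Tris/NaCl/DTT/glycerol buffer at room temperature for 30 min, then washed, crosslinked with 0.1% formaldehyde, proximity-ligated with BsaI/T4 ligase (1 h, 37 °C), PCR-amplified and sequenced on an Illumina NextSeq500.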
# ETV5 = ETV5 (Homo sapiens, UniProt P41161 1-510); conditions: protein: recombinant; tags: N-terminal GST; dsDNA, one strand shown
# Chain of ETV5 (P41161 whole entry): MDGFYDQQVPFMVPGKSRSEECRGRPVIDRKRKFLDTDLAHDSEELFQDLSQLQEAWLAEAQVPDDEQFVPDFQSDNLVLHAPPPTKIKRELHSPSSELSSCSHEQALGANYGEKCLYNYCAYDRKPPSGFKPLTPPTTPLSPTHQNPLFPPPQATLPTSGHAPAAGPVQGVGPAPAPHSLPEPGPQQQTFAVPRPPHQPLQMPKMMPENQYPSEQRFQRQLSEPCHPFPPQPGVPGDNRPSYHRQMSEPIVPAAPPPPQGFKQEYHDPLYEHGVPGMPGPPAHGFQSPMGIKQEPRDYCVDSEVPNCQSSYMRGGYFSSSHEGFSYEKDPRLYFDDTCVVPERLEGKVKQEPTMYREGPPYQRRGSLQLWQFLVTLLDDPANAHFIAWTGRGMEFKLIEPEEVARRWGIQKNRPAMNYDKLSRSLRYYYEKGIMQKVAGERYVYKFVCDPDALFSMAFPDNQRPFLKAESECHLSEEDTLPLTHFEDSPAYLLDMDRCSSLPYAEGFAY
# Summary of the method: as §1
# HSF1 = HSF1 (Homo sapiens, UniProt Q00613 1-529); conditions: protein: recombinant; tags: N-terminal GST; chain copies: 3; dsDNA, one strand shown
# Chain of HSF1 (Q00613 whole entry): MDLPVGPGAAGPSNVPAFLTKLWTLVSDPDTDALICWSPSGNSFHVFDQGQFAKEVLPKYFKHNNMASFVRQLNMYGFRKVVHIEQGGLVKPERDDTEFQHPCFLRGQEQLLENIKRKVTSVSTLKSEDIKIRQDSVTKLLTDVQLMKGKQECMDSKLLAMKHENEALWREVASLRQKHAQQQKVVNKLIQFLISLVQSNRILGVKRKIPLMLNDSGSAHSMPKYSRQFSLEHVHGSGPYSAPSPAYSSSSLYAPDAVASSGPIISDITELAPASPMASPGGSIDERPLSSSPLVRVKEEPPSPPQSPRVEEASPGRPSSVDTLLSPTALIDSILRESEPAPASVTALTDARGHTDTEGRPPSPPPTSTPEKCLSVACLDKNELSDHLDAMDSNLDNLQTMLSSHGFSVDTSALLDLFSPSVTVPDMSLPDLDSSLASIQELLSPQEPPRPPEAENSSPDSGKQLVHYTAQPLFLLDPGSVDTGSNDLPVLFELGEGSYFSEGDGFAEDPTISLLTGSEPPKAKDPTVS
# Summary of the method: as §1
# SPIC = target: T2, SPIC (Homo sapiens, UniProt Q8N5J4 1-248); conditions: protein: recombinant; tags: N-terminal GST; dsDNA, one strand shown
# T2 sequence: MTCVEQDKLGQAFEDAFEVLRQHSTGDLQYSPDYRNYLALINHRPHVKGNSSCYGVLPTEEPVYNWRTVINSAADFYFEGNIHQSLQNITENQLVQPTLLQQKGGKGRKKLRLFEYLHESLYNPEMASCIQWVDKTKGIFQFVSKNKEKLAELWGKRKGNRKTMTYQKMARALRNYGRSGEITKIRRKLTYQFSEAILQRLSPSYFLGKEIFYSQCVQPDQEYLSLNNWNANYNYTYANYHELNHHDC
# Summary of the method: as §1
# ELF4 = ELF4 (Homo sapiens, UniProt Q99607 1-663); conditions: protein: recombinant; tags: N-terminal GST; dsDNA, one strand shown
# Chain of ELF4 (Q99607 whole entry): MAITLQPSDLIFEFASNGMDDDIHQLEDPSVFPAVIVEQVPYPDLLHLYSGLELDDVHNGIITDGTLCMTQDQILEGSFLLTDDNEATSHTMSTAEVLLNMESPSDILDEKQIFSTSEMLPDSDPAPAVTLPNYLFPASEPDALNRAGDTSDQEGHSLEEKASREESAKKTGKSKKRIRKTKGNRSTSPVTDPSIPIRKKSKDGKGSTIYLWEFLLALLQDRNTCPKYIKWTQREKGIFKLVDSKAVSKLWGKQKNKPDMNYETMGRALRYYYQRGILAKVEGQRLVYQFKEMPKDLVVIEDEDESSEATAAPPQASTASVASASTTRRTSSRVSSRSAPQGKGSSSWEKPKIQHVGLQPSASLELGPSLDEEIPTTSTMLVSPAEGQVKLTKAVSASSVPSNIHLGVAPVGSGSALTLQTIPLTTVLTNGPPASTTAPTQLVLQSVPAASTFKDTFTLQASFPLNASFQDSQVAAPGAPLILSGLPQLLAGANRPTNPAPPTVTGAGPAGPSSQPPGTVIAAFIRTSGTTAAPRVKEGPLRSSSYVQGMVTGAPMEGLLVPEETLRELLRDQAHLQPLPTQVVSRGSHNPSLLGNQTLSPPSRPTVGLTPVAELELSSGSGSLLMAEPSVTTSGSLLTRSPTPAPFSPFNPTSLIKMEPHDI
# Summary of the method: as §1
# ELK4 = target: T3, ELK4 (Homo sapiens, UniProt P28324-2 1-405); conditions: protein: recombinant; tags: N-terminal GST; dsDNA, one strand shown
# T3 sequence: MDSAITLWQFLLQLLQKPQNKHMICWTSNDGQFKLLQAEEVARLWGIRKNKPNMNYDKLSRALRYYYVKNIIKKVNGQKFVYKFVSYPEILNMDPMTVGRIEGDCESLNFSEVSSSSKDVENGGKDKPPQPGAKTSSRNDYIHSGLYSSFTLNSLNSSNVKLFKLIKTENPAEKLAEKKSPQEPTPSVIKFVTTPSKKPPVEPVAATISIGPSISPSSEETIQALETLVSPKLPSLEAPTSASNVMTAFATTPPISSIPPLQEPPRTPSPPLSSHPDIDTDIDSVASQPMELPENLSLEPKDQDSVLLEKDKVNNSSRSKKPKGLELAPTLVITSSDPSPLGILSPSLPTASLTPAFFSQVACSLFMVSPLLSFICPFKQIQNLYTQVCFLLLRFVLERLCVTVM
# Summary of the method: as §1
# ETV2 = target: T4, ETV2 (Homo sapiens, UniProt O00321 1-342); conditions: protein: recombinant; tags: N-terminal GST; dsDNA, one strand shown
# T4 sequence: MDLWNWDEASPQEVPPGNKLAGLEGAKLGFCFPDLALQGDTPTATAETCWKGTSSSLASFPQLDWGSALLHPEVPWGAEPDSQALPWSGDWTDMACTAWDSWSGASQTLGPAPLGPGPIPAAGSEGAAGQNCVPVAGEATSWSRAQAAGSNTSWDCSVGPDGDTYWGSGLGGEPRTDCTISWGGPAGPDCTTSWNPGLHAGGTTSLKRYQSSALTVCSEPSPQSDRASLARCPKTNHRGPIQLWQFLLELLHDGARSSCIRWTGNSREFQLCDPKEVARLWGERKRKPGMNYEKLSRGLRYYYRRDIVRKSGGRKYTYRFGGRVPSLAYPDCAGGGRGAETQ
# Summary of the method: as §1
# ELF3 = target: T5, ELF3 (Homo sapiens, UniProt P78545 1-371); conditions: protein: recombinant; tags: N-terminal GST; dsDNA, one strand shown
# T5 sequence: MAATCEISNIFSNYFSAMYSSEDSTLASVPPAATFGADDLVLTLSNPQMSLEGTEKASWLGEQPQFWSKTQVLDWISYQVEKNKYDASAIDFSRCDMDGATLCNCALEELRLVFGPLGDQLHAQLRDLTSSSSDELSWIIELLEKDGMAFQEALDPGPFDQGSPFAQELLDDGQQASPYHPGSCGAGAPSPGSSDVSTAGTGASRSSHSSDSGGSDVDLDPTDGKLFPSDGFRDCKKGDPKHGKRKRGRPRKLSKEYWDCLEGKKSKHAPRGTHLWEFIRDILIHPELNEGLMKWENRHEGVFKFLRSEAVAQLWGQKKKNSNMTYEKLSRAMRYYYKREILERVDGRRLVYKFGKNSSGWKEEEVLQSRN
# Summary of the method: as §1
# CRX = CRX (Homo sapiens, UniProt O43186 1-299); conditions: protein: recombinant; tags: N-terminal GST; dsDNA, one strand shown
# Chain of CRX (O43186 whole entry): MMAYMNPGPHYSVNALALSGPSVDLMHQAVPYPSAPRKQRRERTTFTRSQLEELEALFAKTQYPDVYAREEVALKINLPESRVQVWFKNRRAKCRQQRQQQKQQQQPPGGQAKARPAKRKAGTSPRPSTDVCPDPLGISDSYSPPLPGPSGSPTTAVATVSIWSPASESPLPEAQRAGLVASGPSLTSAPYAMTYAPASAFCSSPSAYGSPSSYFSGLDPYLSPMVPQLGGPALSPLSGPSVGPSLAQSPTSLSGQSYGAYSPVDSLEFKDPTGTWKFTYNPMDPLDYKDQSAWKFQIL
# Summary of the method: as §1
# ETV1 = ETV1 (Homo sapiens, UniProt P50549 1-477); conditions: protein: recombinant; tags: N-terminal GST; dsDNA, one strand shown
# Chain of ETV1 (P50549 whole entry): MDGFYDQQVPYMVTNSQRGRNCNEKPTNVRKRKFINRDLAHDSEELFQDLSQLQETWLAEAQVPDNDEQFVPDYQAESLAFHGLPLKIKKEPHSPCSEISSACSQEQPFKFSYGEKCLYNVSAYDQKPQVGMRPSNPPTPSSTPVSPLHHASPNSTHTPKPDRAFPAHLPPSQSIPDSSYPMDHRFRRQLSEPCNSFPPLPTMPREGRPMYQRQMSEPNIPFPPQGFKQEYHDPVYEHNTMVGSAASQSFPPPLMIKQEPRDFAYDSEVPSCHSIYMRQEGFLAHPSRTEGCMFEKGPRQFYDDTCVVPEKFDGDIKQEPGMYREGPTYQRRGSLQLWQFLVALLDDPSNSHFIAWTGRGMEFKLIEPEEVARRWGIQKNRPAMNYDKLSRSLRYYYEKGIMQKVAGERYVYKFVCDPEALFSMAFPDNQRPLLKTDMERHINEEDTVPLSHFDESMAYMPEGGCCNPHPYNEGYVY
# Summary of the method: as §1
# ERF = target: T6, ERF (Homo sapiens, UniProt P50548 1-548); conditions: protein: recombinant; tags: N-terminal GST; dsDNA, one strand shown
# T6 sequence: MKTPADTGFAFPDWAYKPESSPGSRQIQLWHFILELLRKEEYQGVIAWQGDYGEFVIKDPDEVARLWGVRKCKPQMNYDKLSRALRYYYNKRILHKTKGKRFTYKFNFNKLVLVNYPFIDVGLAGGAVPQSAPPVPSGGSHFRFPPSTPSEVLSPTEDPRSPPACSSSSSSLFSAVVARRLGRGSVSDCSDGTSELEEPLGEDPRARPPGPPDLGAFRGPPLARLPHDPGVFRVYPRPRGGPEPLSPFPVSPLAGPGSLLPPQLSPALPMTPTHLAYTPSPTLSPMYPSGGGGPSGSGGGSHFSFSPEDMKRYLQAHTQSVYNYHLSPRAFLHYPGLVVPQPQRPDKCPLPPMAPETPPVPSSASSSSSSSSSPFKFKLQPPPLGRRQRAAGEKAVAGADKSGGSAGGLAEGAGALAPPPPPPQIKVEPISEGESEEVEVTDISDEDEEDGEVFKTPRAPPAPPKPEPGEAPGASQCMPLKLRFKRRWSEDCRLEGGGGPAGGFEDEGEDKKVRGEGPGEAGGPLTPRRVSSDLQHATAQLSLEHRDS
# Summary of the method: as §1
# ETV3L = target: T7, ETV3L (Homo sapiens, UniProt Q6ZN32 1-361); conditions: protein: recombinant; tags: N-terminal GST; dsDNA, one strand shown
# T7 sequence: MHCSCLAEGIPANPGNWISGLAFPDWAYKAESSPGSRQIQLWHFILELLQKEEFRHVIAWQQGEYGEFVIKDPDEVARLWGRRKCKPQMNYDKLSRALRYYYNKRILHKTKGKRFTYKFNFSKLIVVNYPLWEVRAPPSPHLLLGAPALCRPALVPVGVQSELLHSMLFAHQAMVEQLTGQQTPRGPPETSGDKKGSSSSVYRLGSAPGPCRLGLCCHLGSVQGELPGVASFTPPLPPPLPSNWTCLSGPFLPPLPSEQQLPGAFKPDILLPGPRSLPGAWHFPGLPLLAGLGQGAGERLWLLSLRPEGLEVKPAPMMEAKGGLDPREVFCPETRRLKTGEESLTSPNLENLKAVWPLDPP
# Summary of the method: as §1
# ETS2 = target: T8, ETS2 (Homo sapiens, UniProt P15036 1-469); conditions: protein: recombinant; tags: N-terminal GST; dsDNA, one strand shown
# T8 sequence: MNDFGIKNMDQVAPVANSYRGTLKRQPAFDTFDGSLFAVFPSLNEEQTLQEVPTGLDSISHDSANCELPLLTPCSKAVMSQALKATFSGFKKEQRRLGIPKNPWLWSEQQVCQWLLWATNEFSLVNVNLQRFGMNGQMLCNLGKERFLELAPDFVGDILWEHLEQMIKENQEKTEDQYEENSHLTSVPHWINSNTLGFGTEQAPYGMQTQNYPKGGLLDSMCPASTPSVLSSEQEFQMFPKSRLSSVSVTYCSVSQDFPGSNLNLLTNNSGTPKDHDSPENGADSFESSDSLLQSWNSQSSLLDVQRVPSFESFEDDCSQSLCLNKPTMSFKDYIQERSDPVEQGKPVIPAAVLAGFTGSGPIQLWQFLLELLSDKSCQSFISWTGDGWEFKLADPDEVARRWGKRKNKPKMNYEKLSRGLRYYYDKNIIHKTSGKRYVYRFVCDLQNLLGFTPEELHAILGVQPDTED
# Summary of the method: as §1
# SPDEF = target: T9, SPDEF (Homo sapiens, UniProt O95238 1-335); conditions: protein: recombinant; tags: N-terminal GST; dsDNA, one strand shown
# T9 sequence: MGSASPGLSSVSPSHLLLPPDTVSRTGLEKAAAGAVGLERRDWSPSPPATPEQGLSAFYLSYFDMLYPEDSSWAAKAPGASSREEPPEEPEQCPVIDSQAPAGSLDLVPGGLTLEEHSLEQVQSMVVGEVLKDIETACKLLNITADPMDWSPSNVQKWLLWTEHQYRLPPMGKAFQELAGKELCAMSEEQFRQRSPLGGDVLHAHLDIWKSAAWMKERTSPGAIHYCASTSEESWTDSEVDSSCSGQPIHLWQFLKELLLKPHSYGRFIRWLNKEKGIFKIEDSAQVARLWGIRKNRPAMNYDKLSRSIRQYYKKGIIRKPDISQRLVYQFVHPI
# Summary of the method: as §1
# ETV7 = target: T10, ETV7 (Homo sapiens, UniProt Q9Y603 1-341); conditions: protein: recombinant; tags: N-terminal GST; dsDNA, one strand shown
# T10 sequence: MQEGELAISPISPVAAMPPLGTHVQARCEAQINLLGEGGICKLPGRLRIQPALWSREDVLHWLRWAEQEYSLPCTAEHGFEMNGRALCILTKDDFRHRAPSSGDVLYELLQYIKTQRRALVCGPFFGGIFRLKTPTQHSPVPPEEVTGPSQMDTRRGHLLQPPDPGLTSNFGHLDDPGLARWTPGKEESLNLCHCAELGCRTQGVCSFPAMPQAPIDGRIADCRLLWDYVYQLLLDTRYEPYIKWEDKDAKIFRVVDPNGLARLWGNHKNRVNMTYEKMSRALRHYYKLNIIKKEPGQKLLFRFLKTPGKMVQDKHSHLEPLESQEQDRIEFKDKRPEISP
# Summary of the method: as §1
# ELF5 = target: T11, ELF5 (Homo sapiens, UniProt Q9UKW6-2 1-255); conditions: protein: recombinant; tags: N-terminal GST; dsDNA, one strand shown
# T11 sequence: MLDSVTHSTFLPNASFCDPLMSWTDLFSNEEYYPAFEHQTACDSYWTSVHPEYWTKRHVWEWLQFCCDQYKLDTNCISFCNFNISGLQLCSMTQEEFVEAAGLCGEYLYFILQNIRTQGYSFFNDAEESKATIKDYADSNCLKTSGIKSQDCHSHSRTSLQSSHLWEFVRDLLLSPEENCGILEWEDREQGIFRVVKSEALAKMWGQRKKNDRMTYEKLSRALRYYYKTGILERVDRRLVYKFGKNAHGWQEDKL
# Summary of the method: as §1
# ETV3 = target: T12, ETV3 (Homo sapiens, UniProt P41162-2 1-143); conditions: protein: recombinant; tags: N-terminal GST; dsDNA, one strand shown
# T12 sequence: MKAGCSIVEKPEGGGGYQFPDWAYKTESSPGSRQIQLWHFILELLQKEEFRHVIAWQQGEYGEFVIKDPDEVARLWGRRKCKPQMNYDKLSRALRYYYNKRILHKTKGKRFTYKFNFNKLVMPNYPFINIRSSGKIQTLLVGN
# Summary of the method: as §1
# ETV6 = ETV6 (Homo sapiens, UniProt P41212 1-452); conditions: protein: recombinant; tags: N-terminal GST; dsDNA, one strand shown
# Chain of ETV6 (P41212 whole entry): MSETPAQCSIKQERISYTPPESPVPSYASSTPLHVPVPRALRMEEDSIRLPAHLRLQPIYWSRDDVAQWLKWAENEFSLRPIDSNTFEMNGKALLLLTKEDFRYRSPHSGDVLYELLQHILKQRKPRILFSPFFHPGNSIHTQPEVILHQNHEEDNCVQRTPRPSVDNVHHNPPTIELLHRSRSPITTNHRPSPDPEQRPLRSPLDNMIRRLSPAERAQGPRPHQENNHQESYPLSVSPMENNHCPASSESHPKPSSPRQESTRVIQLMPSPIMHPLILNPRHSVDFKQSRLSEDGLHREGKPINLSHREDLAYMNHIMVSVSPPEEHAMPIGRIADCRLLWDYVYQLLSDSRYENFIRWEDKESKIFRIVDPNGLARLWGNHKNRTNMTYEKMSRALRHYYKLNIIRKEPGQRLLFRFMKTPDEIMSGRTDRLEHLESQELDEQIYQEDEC
# Summary of the method: as §1
sequence,measurement,setting,value
ACGCCT,binding signal,FEV,"1.17 fold enrichment (6-mer frequency, TF over GST control)"
same,binding signal,ETV5,"1.2 fold enrichment (6-mer frequency, TF over GST control)"
same,binding signal,HSF1,"1.15 fold enrichment (6-mer frequency, TF over GST control)"
same,binding signal,SPIC,"1.25 fold enrichment (6-mer frequency, TF over GST control)"
same,binding signal,ELF4,"1.21 fold enrichment (6-mer frequency, TF over GST control)"
same,binding signal,ELK4,"1.09 fold enrichment (6-mer frequency, TF over GST control)"
same,binding signal,ETV2,"1.29 fold enrichment (6-mer frequency, TF over GST control)"
same,binding signal,ELF3,"1.12 fold enrichment (6-mer frequency, TF over GST control)"
same,binding signal,CRX,"1.08 fold enrichment (6-mer frequency, TF over GST control)"
same,binding signal,ETV1,"1.05 fold enrichment (6-mer frequency, TF over GST control)"
same,binding signal,ERF,"1.15 fold enrichment (6-mer frequency, TF over GST control)"
same,binding signal,ETV3L,"1.31 fold enrichment (6-mer frequency, TF over GST control)"
same,binding signal,ETS2,"1.17 fold enrichment (6-mer frequency, TF over GST control)"
same,binding signal,SPDEF,"1.12 fold enrichment (6-mer frequency, TF over GST control)"
same,binding signal,ETV7,"1.01 fold enrichment (6-mer frequency, TF over GST control)"
same,binding signal,ELF5,"1.09 fold enrichment (6-mer frequency, TF over GST control)"
same,binding signal,ETV3,"1.19 fold enrichment (6-mer frequency, TF over GST control)"
same,binding signal,ETV6,"1.3 fold enrichment (6-mer frequency, TF over GST control)"
